# An excerpt weighted towards active compounds, which were near 3.8% of everything screened.
# NTR1 ag: NTR1 (human) agonism. hit rate 0.17% among 330,000. NTR1-U2OS beta-arrestin-GFP spot imaging, agonist mode. AID 493036. activation, % at 20 µM. P30989;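 active = activation at or above 40% of the spot to cytoplasm intensity ratio, with at least 20 cells analyzed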;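 note: 0% = DMSO without peptide and 100% = 100 nM NTR1 peptide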
# Target sequence (P30989 whole entry, looked up): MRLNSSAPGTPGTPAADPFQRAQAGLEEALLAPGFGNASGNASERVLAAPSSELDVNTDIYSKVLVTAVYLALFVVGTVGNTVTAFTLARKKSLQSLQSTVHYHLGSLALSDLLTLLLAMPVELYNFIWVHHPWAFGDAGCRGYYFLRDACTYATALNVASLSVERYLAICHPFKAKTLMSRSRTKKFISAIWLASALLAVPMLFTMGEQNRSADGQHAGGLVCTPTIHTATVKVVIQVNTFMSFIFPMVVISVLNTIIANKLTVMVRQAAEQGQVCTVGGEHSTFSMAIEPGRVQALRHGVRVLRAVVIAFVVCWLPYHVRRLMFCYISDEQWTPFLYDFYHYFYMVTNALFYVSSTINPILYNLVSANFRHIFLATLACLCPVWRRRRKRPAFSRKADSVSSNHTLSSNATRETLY
# Jurkat NFkB inh: lowers PMA/ionomycin-induced NF-kB signal in Jurkat cells; inhibition, % at 4 µM; hit rate 0.53% among 330,000; PMA/ionomycin-induced NF-kB luciferase reporter, luminescence; in the data active = inhibition above about 50%
# A1 inh: inhibitors of the anti-apoptotic protein A1, read as caspase activation; MEF A1-2A-BIM cells, Caspase-Glo 3/7 luminescence, 3 h; percent of clofoctol response, vehicle zero; caspase activation, % (test concentration not listed); hit rate 0.066% among 330,000;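 active = over half of replicate activation scores above 10%, or exactly half above 10 with the replicate mean above 10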
# Beta cell apopt: blocks beta cell apoptosis; INS-1E cytokine-induced death, ATP luminescence, 48 h; percent of positive-control rescue, neutral wells zero; protection from apoptosis, % (test concentration not listed); hit rate 0.8% among 300,000; AID 435005;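 active = Every replicate reaches about 75%, or at least half do and their mean reaches it too, limit read from the data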;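 note: 0% = cytokine-treated negative control wells and 100% = positive control rescue; higher means more ATP so stronger rescue from cytokine killing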
# 697 NFkB inh: inhibitors of the PMA/ionomycin-induced NF-kB reporter in 697 B cells | 697 B-cell NF-kB luciferase reporter, 16 h | inhibition, % at 4 µM | hit rate 0.33% among 330,000 | AID 435022; in the data active = inhibition above about 35%
# Mdm2-MdmX inh: disrupts the human Mdm2-MdmX interaction; AID 485346; SaOS-2 split-luciferase Mdm2/MdmX complementation, luminescence; inhibition, % at 8 µM; hit rate 3% among 330,000;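 active = inhibition of at least 50% at 8 µM in the primary screen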
# 697 NFkB conf: inhibitors of the PMA/ionomycin-induced NF-kB reporter in 697 B cells, retest. AID 449746. hit rate 35% among 2,000. shares compounds with 697 NFkB inh. 697 B-cell NF-kB luciferase, 16 h. inhibition, % at 4 µM; in the data active = inhibition mostly above about 28%, no sharp cut-off; inactive = mostly below about 22%
# * hit, by the source's call; i = inactive; . = no result given.
SMILES,NTR1 ag,Jurkat NFkB inh,A1 inh,Beta cell apopt,697 NFkB inh,Mdm2-MdmX inh,697 NFkB conf
Nc1nc2ccc(Cl)cc2c2nc(-c3ccco3)nn12,1,15,0,11,36*,45,28*
CNC[C@H]1Oc2c(NC(=O)C3CC3)cccc2C(=O)N([C@H](C)CO)C[C@@H]1C,-2,-4,0,5,-9,-25,.
O=C(NC1CC2CCCC(C1)N2Cc1ccc(F)cc1)c1ccc(F)cc1 (stereo not given),1,-2,0,.,-8,4,.
Cc1cccc(NC(=O)CNC(=O)CN2CCN(C)CC2)c1C,0,-6,0,-4,25,2,.
Cc1ccc(Nc2nc(N3CCOCC3)nc(N3CCOCC3)n2)cc1C,2,32,2,1,55*,42,47*
OCc1cn(-c2ccccc2)nc1-c1ccc(-c2nn(-c3ccccc3)cc2CO)cc1,12,5,1,8,10,29,.
O=C(/C=C/Nc1ccc(F)cc1Br)c1ccccc1,-1,-47,-9,18,-343,20,-124
Cc1ccc2ccc(C3C(=O)c4ccccc4C3=O)nc2c1,0,-123,-4,22,-354,-39,-176
Oc1ccc(F)c2cccnc12,3,-13,0,-6,-3,4,.
CCOc1ccc(-c2nnc(SCC(=O)NC3CC3)o2)cc1,1,-29,0,0,60*,-48,56*
COc1cccc(-c2noc(CCC(=O)NCCc3ccccc3)n2)c1,2,-9,-1,-11,49*,19,49*
COc1ccc(Nc2nnc(-c3ccc(O)cc3)c3ccccc23)cc1C(N)=O,0,-3,-1,3,39*,-2,23
Cc1ccc(/C=C2\SC(=S)N(CCC(=O)Nc3cccnc3)C2=O)cc1,0,0,1,.,52*,-22,27
CCn1c(CN2CCN(c3ccc(Cl)cc3)CC2)nc2ccccc21,17,13,1,-5,46*,27,51*
COc1ccc(OCC(O)CNC(C)c2ccccc2)cc1 (stereo not given),-2,-34,0,-2,-1,-23,.
O=C(Nc1ccccc1)c1ccccc1CSc1ccccc1,0,16,1,-5,27,-2,.
COc1ccc(/C=C2\SC(=S)N(CCC(=O)Nc3ccc(O)cc3)C2=O)cc1,1,-2,0,.,48*,17,37*
Cc1cc(Nc2ccccc2N2CCOCC2)n2ncnc2n1,0,4,0,2,35*,25,25
CC(CCN1CCC(n2nccc2NC(=O)c2ccccc2Cl)CC1)c1ccccc1 (stereo not given),0,19,0,5,-10,28,.
COc1ccc(NC(=O)c2cc(-c3ccccn3)nc3ccccc23)cc1S(=O)(=O)N(C)C,2,18,-1,2,39*,49,46*
O=C(CSc1ccccc1)N1CCCC(N2CCN(c3cccc(Cl)c3)CC2)C1 (stereo not given),2,0,0,0,8,12,.
COc1ccc(-c2[nH]nc3oc(=O)cc(C)c23)cc1,-3,4,0,4,35*,-10,7
Cc1ccc(CNC(=O)C(=O)NCCCn2ccnc2)cc1,-2,13,0,1,38*,-15,2
COc1ccc(-c2noc(CCCC(=O)O)n2)cc1,-1,48,-2,-1,74*,-10,58*
CCOc1cc(C)nc(NCc2ccccc2)n1,2,-7,1,1,-98,-15,.
SMILES,NTR1 ag,Jurkat NFkB inh,A1 inh,Beta cell apopt,697 NFkB inh,Mdm2-MdmX inh,697 NFkB conf
O=C(CN1C(=O)NC2(CCCC2)C1=O)Nc1cc(S(=O)(=O)N2CCOCC2)ccc1OCC(F)(F)F,0,0,2,1,-17,-20,.
COc1cccc(CC(=O)OCC(=O)N(C)CC(=O)Nc2ccc(F)cc2)c1,0,-9,0,1,-1,-41,.
CC1=CC(C)(C)Nc2ccc(OC(=O)C(Cc3ccccc3)N3C(=O)c4ccccc4C3=O)cc21 (stereo not given),4,-5,-2,-13,66*,1,50*
COC(=O)c1ccc(-c2ccc([C@H]3[C@H]4C=CC[C@@H](C)[C@@H]4C(=O)N3Cc3ccccc3)c(F)c2)cc1,2,1,0,3,-37,39,.
CCN(CC)S(=O)(=O)c1ccc(C(=O)Nc2cccc(C)c2)cc1,0,-18,0,-2,-16,12,.
O=C(Nc1ccccc1F)N1CCc2ccccc2C1,1,-57,-4,0,-40,-8,.
CC1CCN(C(=O)COC(=O)C2CCN(S(=O)(=O)c3ccc4c(c3)OCCO4)CC2)CC1,0,11,1,-5,7,22,.
CCC(=O)N(C1=C(NC)C(=O)c2ccccc2C1=O)C(C)C,0,35,0,45,52*,-30,47*
Cc1ccccc1N1CC(=O)Nc2c(oc3nc(-c4ccccc4)cc(C)c23)C1=O,-1,-1,0,-6,38*,31,-3
O=C(NC1CC2CCCC(C1)N2C(=O)Nc1ccccc1F)C1CC1 (stereo not given),0,0,1,0,19,-5,.
Cc1c(C(=O)Nc2ccccc2)c2ccc(C(F)(F)F)cc2n1O,0,11,0,0,9,-7,.
Cc1cc(NCc2ccccn2)n2nc(C)c(-c3ccccc3)c2n1,4,-6,0,42,0,31,.
CC(=O)NC(c1ccc(C(C)C)cc1)c1c(O)ccc2ccccc12 (stereo not given),4,-4,0,-4,-15,-5,.
CCN(CC(=O)Nc1c(F)cccc1F)C(=O)c1cc(S(=O)(=O)N(C)C)ccc1N1CCCC1,0,-1,1,7,38*,-27,30*
C(#CC1CCCC1)c1ccc2c(c1)COc1c3ccccc3nn1-2,8,-36,-4,8,-102,-118,.
Cc1cc(-c2ccc(C)c(S(=O)(=O)NCC3CCN(Cc4cccc(F)c4)CC3)c2)on1,3,-3,0,7,12,42,.
O=C(C#Cc1ccccc1)Nc1ccc(F)cc1,3,-4,0,-1,-23,38,.
COc1ccc2oc(=O)c(-c3cn4ccc(C)cc4n3)cc2c1,0,-35,-2,-9,-39,-32,.
CCC(=O)NC(c1ccco1)c1cc(Cl)c2ccccc2c1O (stereo not given),5,14,-1,-5,0,-24,.
Cc1ccc(S(=O)(=O)c2c(C)cc(C)[nH]c2=O)cc1,-1,-12,0,-5,-1,5,.
COCCN1C(=O)/C(=C/c2ccc(Oc3ccc([N+](=O)[O-])cn3)c(OC)c2)SC1=Nc1ccccc1,1,30,1,6,50*,19,24

# Screening data: PubChem, several laboratories
